# According to PubChem BioAssay (EPA / NIEHS):
# “And” between values parts separate entries of the source, which are not always exact repeats. Equal values may be shown once. Inconclusive results are not listed. The source made the active and inactive calls. The calls were made as follows: active = hit-call score of the fitted dose curve at least 0.9, where 1 is the maximum; inconclusive = response in the unintended direction; inactive = score below 0.9.
# Assays:
# [1] = target: human Matrix Metalloproteinase-9 (MMP9), MMP9 (gene 4318) (UniProt P14780); assay: NVS_ENZ_hMMP9: NovaScreen (NVS) Enzymatic Assay for human Matrix Metalloproteinase-9 (MMP9) (AID 2283190);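 also: cell-free recombinant MMP9 protease activity read by fluorescent substrate signal; active means inhibition seen as loss of fluorescence signal versus DMSO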
# Outline: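 Extracted enzyme, fluorescent substrate, 1 h post-dose read. Single conc 25 uM in duplicate, then concentration series for actives. Activity = signal loss relative to DMSO negative control.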
# [2] = target: human MAP Kinase-Activated Protein Kinase 2 (MAPKAPK2), MAPKAPK2 (gene 9261) (UniProt P49137); assay: NVS_ENZ_hMAPKAPK2: NovaScreen (NVS) Enzymatic Assay for human MAP Kinase-Activated Protein Kinase 2 (MAPKAPK2) (AID 2283178)
# Outline: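 Cell-free recombinant human MAPKAPK2 activity measured by fluorescence with electrophoretic mobility shift separation of substrate and product, 1 hr after dosing. Loss of signal versus DMSO; primary screen at 25 uM, concentration-response up to 50 uM.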
# [3] = target: human MET Proto-Oncogene, Receptor Tyrosine Kinase (MET), MET (gene 4233) (UniProt P08581); assay: NVS_ENZ_hMet: NovaScreen (NVS) Enzymatic Assay for human MET Proto-Oncogene, Receptor Tyrosine Kinase (MET) (AID 2283180)
# Outline: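 Cell-free MET kinase assay using recombinant protein and fluorescent substrate, with mobility-shift separation; read 1 h after dosing. Primary duplicate at 25 uM; actives in singleton concentration-response to 50 uM maximum. Signal loss versus DMSO.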
# [4] = target: human p21 Activated Kinase 4 (PAK4), PAK4 (gene 10298) (UniProt O96013); assay: NVS_ENZ_hPAK4: NovaScreen (NVS) Enzymatic Assay for human p21 Activated Kinase 4 (PAK4) (AID 2283189)
# Outline: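 Cell-free recombinant human PAK4 activity assay; fluorescent substrate and product separated by electrophoretic mobility shift, read 1 h after dosing. Initially tested in duplicate at 25 uM, relative to DMSO baseline.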
# [5] = target: human Matrix Metalloproteinase-7 (MMP7), MMP7 (gene 4316) (UniProt P09237); assay: NVS_ENZ_hMMP7: NovaScreen (NVS) Enzymatic Assay for human Matrix Metalloproteinase-7 (MMP7) (AID 2283183)
# Protocol: (§1) NVS_ENZ_hMMP7 is a biochemical, single-readout assay that uses extracted gene-proteins in a cell-free assay. Measurements were taken 1 hour after chemical dosing in a 96-well plate.NVS_ENZ_hMMP7 is one of one assay component(s) measured or calculated from the NVS_ENZ_hMMP7 assay. It is designed to make measurements of enzyme activity, a form of enzyme reporter, as detected with fluorescence intensity signals by Fluorescence technology.Data from the assay component NVS_ENZ_hMMP7 was analyzed into 1 assay endpoint. This assay endpoint, NVS_ENZ_hMMP7, was analyzed in the positive analysis fitting direction relative to DMSO as the negative control and baseline of activity. […] Furthermore, this assay endpoint can be referred to as a primary readout, because this assay has produced multiple assay endpoints where this one serves a enzymatic activity function. […]
# (§2) Binding assays used specific radioligands (tritiated, iodinated) with non-radioactive competitive displacement ligands in agonist or antagonist protocols (as indicated) and various reference compounds and inhibitors to titrate specific binding to receptors and transporters. Most enzyme assays (CYPs, kinases, phosphatases, proteases, HDACs) used recombinant protein and specific substrates (fluorescence mostly, some colorimetric and radioactive) and inhibitors, followed by a biochemical separation of substrate and product. […]
# [6] = target: human Matrix Metalloproteinase-1 (MMP1), MMP1 (gene 4312) (UniProt P03956); assay: NVS_ENZ_hMMP1: NovaScreen (NVS) Enzymatic Assay for human Matrix Metalloproteinase-1 (MMP1) (AID 2283181)
# Protocol: as §1, with “NVS_ENZ_hMMP1” for “NVS_ENZ_hMMP7”, “plate.NVS_ENZ_hMMP1” for “plate.NVS_ENZ_hMMP7”, “NVS_ENZ_hMMP1,” for “NVS_ENZ_hMMP7,”
# as §2
# [7] = target: human Matrix Metalloproteinase-3 (MMP3), MMP3 (gene 4314) (UniProt P08254); assay: NVS_ENZ_hMMP3: NovaScreen (NVS) Enzymatic Assay for human Matrix Metalloproteinase-3 (MMP3) (AID 2283185)
# Protocol: as §1, with “NVS_ENZ_hMMP3” for “NVS_ENZ_hMMP7”, “plate.NVS_ENZ_hMMP3” for “plate.NVS_ENZ_hMMP7”, “NVS_ENZ_hMMP3,” for “NVS_ENZ_hMMP7,”
# as §2
# [8] = target: human Mitogen- and Stress-activated Protein Kinase-1 (Msk1), RPS6KA5 (gene 9252) (UniProt O75582); assay: NVS_ENZ_hMsk1: NovaScreen (NVS) Enzymatic Assay for human Mitogen- and Stress-activated Protein Kinase-1 (Msk1) (AID 2283187)
# Outline: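 Recombinant kinase with fluorescent substrate; product separated by electrophoretic mobility shift, read 1 h after dosing. Screened in duplicate at 25 uM; hits (e.g. ≥30% inhibition) tested in concentration–response up to 50 uM. DMSO baseline.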
# [9] = target: human NIMA (Never In Mitosis Gene A)-Related Kinase 2 (NEK2), NEK2 (gene 4751) (UniProt P51955); assay: NVS_ENZ_hNEK2: NovaScreen (NVS) Enzymatic Assay for human NIMA (Never In Mitosis Gene A)-Related Kinase 2 (NEK2) (AID 2283188)
# Outline: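 Cell-free NEK2 enzyme activity after 1 h exposure, read by fluorescence with electrophoretic mobility shift separating substrate and product. Primary screen in duplicate at 25 uM; actives then run as concentration series. Loss of signal versus DMSO scored.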
# [10] = target: human Matrix Metalloproteinase-2 (MMP2), MMP2 (gene 4313) (UniProt P08253); assay: NVS_ENZ_hMMP2: NovaScreen (NVS) Enzymatic Assay for human Matrix Metalloproteinase-2 (MMP2) (AID 2283184)
# Protocol: as §1, with “NVS_ENZ_hMMP2” for “NVS_ENZ_hMMP7”, “plate.NVS_ENZ_hMMP2” for “plate.NVS_ENZ_hMMP7”, “NVS_ENZ_hMMP2,” for “NVS_ENZ_hMMP7,”
# as §2
# human NIMA (Never In Mitosis Gene A)-Related Kinase 2 (NEK2), NEK2 (gene 4751), sequence (P51955 whole entry, looked up): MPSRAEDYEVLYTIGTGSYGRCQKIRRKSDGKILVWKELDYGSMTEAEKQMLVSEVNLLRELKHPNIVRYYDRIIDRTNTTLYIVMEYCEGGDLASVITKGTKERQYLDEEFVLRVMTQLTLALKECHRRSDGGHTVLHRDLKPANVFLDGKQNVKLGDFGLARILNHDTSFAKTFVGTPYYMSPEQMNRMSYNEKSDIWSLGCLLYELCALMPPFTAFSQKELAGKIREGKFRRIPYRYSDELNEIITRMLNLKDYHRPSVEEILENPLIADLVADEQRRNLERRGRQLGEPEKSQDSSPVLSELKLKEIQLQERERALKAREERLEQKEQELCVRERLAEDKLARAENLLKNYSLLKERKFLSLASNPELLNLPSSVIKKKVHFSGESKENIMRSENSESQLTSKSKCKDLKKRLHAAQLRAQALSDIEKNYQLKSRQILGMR
# human MET Proto-Oncogene, Receptor Tyrosine Kinase (MET), MET (gene 4233), sequence (P08581 whole entry, looked up): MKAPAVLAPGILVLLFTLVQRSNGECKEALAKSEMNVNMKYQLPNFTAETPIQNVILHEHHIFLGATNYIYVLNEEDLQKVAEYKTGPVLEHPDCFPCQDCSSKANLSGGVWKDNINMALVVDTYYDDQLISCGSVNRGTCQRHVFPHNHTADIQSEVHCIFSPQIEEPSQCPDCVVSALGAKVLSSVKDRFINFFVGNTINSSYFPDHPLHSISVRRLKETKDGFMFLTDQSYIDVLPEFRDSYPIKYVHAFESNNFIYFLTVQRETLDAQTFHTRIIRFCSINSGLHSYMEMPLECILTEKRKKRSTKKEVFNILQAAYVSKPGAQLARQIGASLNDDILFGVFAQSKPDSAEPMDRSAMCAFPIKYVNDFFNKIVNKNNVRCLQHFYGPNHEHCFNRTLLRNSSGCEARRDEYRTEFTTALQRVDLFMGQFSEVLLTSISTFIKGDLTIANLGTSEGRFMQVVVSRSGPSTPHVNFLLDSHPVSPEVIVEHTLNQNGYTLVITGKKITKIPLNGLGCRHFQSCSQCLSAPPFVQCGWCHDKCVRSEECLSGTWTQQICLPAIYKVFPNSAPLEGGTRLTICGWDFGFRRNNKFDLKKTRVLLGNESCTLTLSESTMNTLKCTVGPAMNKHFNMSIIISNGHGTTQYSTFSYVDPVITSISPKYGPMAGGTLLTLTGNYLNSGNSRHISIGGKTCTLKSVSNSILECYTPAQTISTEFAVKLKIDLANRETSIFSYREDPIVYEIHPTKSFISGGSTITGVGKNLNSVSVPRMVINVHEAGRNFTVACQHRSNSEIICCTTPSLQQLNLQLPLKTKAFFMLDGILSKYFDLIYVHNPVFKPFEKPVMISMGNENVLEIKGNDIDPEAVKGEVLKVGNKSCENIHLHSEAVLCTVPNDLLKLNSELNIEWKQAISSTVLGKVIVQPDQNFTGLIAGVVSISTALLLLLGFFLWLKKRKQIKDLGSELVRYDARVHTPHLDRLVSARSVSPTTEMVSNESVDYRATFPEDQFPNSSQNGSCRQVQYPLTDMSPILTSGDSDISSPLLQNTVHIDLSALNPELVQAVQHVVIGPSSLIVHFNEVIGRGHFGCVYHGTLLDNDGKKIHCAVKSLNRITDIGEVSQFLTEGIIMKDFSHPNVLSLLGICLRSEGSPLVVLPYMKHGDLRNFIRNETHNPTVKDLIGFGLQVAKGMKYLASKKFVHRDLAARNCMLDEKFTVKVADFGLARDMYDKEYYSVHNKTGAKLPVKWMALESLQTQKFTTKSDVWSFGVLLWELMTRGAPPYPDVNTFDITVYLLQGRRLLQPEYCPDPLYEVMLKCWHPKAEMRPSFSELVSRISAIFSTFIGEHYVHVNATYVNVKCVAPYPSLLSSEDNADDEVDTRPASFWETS
# human MAP Kinase-Activated Protein Kinase 2 (MAPKAPK2), MAPKAPK2 (gene 9261), sequence (P49137 whole entry, looked up): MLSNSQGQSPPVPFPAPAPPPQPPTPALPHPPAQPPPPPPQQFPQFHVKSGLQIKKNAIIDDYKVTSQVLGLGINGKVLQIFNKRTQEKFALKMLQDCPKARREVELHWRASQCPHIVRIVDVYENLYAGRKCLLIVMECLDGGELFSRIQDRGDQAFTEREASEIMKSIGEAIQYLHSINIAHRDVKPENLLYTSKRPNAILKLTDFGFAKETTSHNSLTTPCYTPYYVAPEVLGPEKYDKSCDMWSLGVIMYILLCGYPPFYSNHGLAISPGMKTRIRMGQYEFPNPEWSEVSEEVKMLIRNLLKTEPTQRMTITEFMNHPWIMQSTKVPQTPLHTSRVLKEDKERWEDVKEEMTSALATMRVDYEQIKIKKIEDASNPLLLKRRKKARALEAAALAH
# human Matrix Metalloproteinase-9 (MMP9), MMP9 (gene 4318), sequence (P14780 whole entry, looked up): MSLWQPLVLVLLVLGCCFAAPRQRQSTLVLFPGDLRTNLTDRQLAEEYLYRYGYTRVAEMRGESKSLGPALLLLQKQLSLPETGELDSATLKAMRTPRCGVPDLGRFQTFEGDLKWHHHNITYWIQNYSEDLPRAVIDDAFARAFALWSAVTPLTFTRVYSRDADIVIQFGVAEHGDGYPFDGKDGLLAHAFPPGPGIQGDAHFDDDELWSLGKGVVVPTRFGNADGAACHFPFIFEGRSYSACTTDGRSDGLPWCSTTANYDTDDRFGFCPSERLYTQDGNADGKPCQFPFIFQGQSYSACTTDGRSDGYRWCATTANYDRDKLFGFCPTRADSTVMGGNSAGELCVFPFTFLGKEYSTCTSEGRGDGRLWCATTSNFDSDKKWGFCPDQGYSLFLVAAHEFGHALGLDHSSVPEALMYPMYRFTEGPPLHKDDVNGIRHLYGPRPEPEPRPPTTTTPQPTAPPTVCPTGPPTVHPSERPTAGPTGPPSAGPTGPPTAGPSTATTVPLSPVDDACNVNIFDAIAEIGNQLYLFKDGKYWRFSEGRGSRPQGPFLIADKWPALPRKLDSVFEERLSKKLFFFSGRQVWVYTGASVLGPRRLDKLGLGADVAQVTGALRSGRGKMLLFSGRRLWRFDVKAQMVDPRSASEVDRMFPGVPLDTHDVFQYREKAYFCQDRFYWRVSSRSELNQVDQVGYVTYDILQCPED
# human p21 Activated Kinase 4 (PAK4), PAK4 (gene 10298), sequence (O96013 whole entry, looked up): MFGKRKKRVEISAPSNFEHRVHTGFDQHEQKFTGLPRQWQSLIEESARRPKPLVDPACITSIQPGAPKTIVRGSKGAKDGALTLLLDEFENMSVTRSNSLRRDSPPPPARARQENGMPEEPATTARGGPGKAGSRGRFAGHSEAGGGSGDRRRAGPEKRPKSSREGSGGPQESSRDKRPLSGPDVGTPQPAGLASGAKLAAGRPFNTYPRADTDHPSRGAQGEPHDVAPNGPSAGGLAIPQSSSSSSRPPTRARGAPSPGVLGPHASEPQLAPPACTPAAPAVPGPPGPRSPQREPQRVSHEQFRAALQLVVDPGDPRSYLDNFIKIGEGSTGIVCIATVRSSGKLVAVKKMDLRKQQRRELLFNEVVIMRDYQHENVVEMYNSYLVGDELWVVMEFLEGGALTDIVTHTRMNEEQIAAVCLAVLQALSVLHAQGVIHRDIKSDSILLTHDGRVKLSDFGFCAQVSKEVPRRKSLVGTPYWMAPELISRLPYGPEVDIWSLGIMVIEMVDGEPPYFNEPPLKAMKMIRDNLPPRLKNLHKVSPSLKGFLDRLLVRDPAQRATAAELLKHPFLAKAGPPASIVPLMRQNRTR
# human Mitogen- and Stress-activated Protein Kinase-1 (Msk1), RPS6KA5 (gene 9252), sequence (O75582 whole entry, looked up): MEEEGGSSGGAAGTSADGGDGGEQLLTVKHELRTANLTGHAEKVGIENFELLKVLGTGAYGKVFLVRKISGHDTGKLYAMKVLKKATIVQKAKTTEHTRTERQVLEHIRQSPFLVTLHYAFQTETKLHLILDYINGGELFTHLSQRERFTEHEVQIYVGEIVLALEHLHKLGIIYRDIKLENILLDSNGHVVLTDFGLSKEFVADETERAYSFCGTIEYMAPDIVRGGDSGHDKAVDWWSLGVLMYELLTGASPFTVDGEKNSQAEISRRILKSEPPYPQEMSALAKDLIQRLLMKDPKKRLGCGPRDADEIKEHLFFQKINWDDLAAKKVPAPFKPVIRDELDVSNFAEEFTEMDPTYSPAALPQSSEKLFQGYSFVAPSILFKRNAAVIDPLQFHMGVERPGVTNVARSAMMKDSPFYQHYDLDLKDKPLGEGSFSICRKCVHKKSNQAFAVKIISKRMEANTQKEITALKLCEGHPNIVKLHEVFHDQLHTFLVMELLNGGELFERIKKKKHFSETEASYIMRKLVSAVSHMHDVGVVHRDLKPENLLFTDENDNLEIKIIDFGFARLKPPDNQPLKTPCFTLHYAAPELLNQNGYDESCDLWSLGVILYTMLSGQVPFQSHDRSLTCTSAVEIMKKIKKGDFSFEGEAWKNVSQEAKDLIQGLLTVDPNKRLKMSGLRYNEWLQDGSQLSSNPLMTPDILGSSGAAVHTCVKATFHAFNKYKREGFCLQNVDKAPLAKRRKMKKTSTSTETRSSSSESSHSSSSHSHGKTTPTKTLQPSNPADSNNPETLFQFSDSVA
# human Matrix Metalloproteinase-1 (MMP1), MMP1 (gene 4312), sequence (P03956 whole entry, looked up): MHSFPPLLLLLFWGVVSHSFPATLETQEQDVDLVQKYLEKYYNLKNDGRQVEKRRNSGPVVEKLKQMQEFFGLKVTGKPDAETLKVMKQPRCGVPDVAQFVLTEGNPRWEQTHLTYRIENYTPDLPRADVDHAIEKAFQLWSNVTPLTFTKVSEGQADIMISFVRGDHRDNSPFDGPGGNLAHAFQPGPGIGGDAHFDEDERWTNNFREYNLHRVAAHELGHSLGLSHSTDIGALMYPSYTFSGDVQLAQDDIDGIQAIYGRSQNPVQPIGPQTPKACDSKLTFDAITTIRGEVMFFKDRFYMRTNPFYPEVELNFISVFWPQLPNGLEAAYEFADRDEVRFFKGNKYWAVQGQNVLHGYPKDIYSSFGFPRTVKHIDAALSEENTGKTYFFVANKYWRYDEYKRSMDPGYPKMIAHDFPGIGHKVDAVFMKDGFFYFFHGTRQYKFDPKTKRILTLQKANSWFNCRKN
smiles,measurement,setting,value
OC[P+](CO)(CO)CO,AC50,[1],1.27 µM (active) and 3.16 µM (active)
CCOP(=O)(OCC)OC(=CCl)c1ccc(Cl)cc1Cl,AC50,[1],22.8 µM (active)
[Cl][Sn]([c]1ccccc1)([c]1ccccc1)[c]1ccccc1,outcome,[1],inactive
O=C(N[C@H]1CN2CCC1CC2)c1ccc2c(c1)OCCO2,outcome,[2],inactive
same,outcome,[3],inactive
same,outcome,[4],inactive
COc1nn(C(=O)NS(=O)(=O)c2ccccc2OC(F)(F)F)c(=O)n1C,outcome,[5],inactive
same,AC50,[4],17.4 µM (active)
CCCCCCCCCCCCc1cccc(S(=O)(=O)O)c1,AC50,[2],34.3 µM (active)
same,AC50,[3],17.8 µM (active)
same,AC50,[6],9.41 µM (active)
same,AC50,[7],12.9 µM (active)
same,AC50,[8],25.2 µM (active)
same,AC50,[9],12.2 µM (active)
CCCCCCCCCCCCOS(=O)(=O)O,AC50,[3],25.4 µM (active)
same,AC50,[6],7.91 µM (active)
same,outcome,[4],inactive
COc1ccccc1N,outcome,[2],inactive
O=c1oc2ccccc2c(O)c1C(CC(O)c1ccc(-c2ccc(Br)cc2)cc1)c1ccccc1 (centres undefined),AC50,[1],0.436 µM (active)
Clc1cccc(Cl)c1Cl,outcome,[3],inactive
same,AC50,[10],11.5 µM (active)
same,outcome,[8],inactive
same,outcome,[9],inactive
same,outcome,[4],inactive
C[N+](C)(C)Cc1ccccc1,AC50,[1],8.55 µM (active) and 5.15 µM (active)
C#CCOC(=O)/C=C(C)/C=C/CC(C)CCCC(C)C (centres undefined),AC50,[1],7.1 µM (active)
N#Cc1cccnc1,outcome,[2],inactive
same,outcome,[3],inactive
same,outcome,[9],inactive
same,outcome,[4],inactive
CC(C)O.CC(C)O.OCCN(CCO)CCO.OCCN(CCO)CCO.[Ti],AC50,[2],0.00624 µM (active)
same,AC50,[3],25 µM (active)
same,AC50,[8],0.109 µM (active)
same,AC50,[9],17.5 µM (active)
same,AC50,[4],0.00229 µM (active)
CC(C)(c1ccccc1)c1cc(-n2nc3ccccc3n2)c(O)c(C(C)(C)c2ccccc2)c1,AC50,[1],1.24 µM (active)
CC1(C)[C@H](C(=O)O[C@H](C#N)c2cccc(Oc3ccccc3)c2)[C@@H]1/C=C(\Cl)C(F)(F)F,AC50,[1],7.08 µM (active)
CCOC(=O)CCN(SN(C)C(=O)Oc1cccc2c1OC(C)(C)C2)C(C)C,AC50,[1],3.66 µM (active)
CN(C)C(=S)S,outcome,[4],inactive
CCCCN(CCCC)C(=S)[S-].CCCCN(CCCC)C(=S)[S-].[Ni+2],AC50,[1],12.5 µM (active)
Oc1c(Br)cc(Br)cc1Br,outcome,[1],inactive
BrCCCCBr,AC50,[1],15.3 µM (active)
CC(C)(C#N)N=NC(C)(C)C#N,AC50,[1],6.44 µM (active)
CC(C)(C)c1cc([N+](=O)[O-])cc(C(C)(C)C)c1O,AC50,[1],1.64 µM (active)
